Assay outcomes (PubChem)
A selection: hits, their analogues and other compounds. The true share with any hit is near 1.2%.
Sa ugtP lethal: growth inhibition of ugtP-null S. aureus, primary screen, RN4220 ugtP deletion, OD600; 16 h; growth inhibition, % (no concentration beside the values); hit rate 0.54% among 330,000; AID 1259309, 2017; in the data active = growth inhibition above about 68%;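 also: plate controls were untreated wells for no effect and antibiotic for full effect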
PfHsp40 rescue: rescue of yeast from PfHsp40 toxicity, primary screen, S. cerevisiae, ATP luminescence; AID 504582, 2011; S. cerevisiae expressing PfHsp40, growth rescue; growth rescue, % at 12.5 µM; hit rate 0.68% among 340,000; in the data active = growth rescue above about 28%, passing the limit was not always enough;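 also: yeast W303a lacking pdr1 and pdr3 grown in galactose medium; growth measured after three days at 30 °C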
Vc quorum ag: inducers of Vibrio cholerae quorum light production without autoinducers, primary screen, BH1578 luxS cqsA deficient, single point. V. cholerae BH1578 lux reporter, luminescence, 6 h. activation, % at 18.7 µM. hit rate 0.16% among 350,000. AID 588436, 2011; in the data active = activation mostly above about 9.7%, no sharp cut-off
RN4220 kill: growth inhibition of S. aureus RN4220, primary screen, OD600. 16 h. inhibition, % (concentration not given with the values). hit rate 0.33% among 330,000; in the data active = inhibition above about 85%;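 also: plate controls were untreated cells for no effect and reference antibiotic for full effect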
Mtb betalactam: beta-lactam sensitization of Mtb H37Rv, H37Rv; inhibition, % at 25 µM; M. tuberculosis H37Rv growth with meropenem, percent inhibition; hit rate 0.27% among 330,000; AID 434955, 2010; call rule not given here;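 also: growth measured after seven days incubation then overnight dye step; 0% = bacteria only wells and 100% = bacteria with antibiotic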
Active calls of the source: *; i = inactive; ? = inconclusive; . = not tested or not shown.

SMILES | Sa ugtP lethal | PfHsp40 rescue | Vc quorum ag | RN4220 kill | Mtb betalactam
CC1=C/C(=N\OS(=O)(=O)c2ccccc2)C(C(C)C)=CC1=O | . | 46* | 0 | . | 88
Cc1c2ccncc2cc2c1[nH]c1ccccc12 | 22 | 7 | -6 | 14 | .
Cc1ccc(C(=O)COc2ccccc2-c2ccccc2)cc1 | 86* | 4 | 0 | -2 | 93
O=C(C=C(O)c1ccc(Cl)cc1)C(=O)NNC(=O)C(O)(c1ccccc1)c1ccccc1 | 95* | 2 | i | 0 | .
O=C(O)C(Cc1ccccc1)N1C(=O)c2ccccc2C1=O (stereo unspecified) | -7 | -1 | i | 4 | 7
CC(NC(=O)c1nc[nH]c1C(=O)NCC(=O)OCc1ccccc1)c1ccccc1 (stereo unspecified) | -2 | . | . | 4 | .
O=C(O)c1ccc(/C=C/c2ccc3cccc(O)c3n2)cc1 | -3 | 0 | 1 | 7 | .
Cc1ccc(-c2nc(C#N)c(NCCc3ccccn3)o2)cc1 | -1 | 0 | 0 | -10 | 8
O=C1c2ccccc2C(=O)c2cc(S(=O)(=O)Nc3ccccc3)ccc21 | 89* | 1 | i | 96* | 14
Cn1c2ccccc2c2cc(/C=N/NC(=O)c3ccc(O)cc3O)ccc21 | . | 1 | -1 | . | 15
CCCCCCCNC(=O)C1(CC2CC(c3cccc(Br)c3)=NO2)CCN(C(=O)C2(C)CC2)CC1 (stereo unspecified) | -19 | 2 | -4 | 2 | 92
Cn1cccc1-c1cc(C(=O)N/N=C/c2cc(Br)ccc2O)[nH]n1 | . | 125* | 0 | . | 4
CC1=C(C)/C(=N\OS(=O)(=O)c2ccc(C)cc2)C=CC1=O | . | 424* | 0 | . | 100
O=C1OCCN1N=Cc1ccc([N+](=O)[O-])o1 | 100* | . | . | 100* | .
Cc1cccnc1NC(=S)NCCc1ccccc1 | 12 | 60* | -1 | 8 | 14
COc1cccc(CN2C[C@]34C=CC(CC3S2(=O)=O)O4)c1 (stereo partly specified) | 5 | . | . | 5 | .
COC1C=CO[C@@]2(C)Oc3c(C)c(O)c4c(O)c(c5c(nc6cc(C)ccn65)c4c3C2=O)NC(=O)C(C)=CC=CC(C)C(O)C(C)C(O)C(C)C(OC(C)=O)C1C (stereo partly specified) | 99* | . | . | 99* | .
CCOC(=O)N1CCN(S(=O)(=O)c2ccc(C(=O)NNc3nc4ccc(Cl)cc4s3)cc2)CC1 | -8 | 274* | -2 | -6 | 4
CC1=NOC2(C1)C(=NO)CCCC2=NO (stereo unspecified) | 0 | . | . | 4 | .
CCCC1OC(c2cc3c(cc2Cl)OCO3)OCC1CC (stereo unspecified) | 85* | 2 | i | -1 | .
Cc1cc(C)cc(OCC(=O)N(C)CC(=O)Nc2ccc(Cl)c(C(F)(F)F)c2)c1 | -20 | 51* | i | -4 | -10
CCOC(=O)c1c(-c2ccccc2)oc2ccc(O)cc12 | 3 | 318* | 0 | 2 | 73
Cc1ccc(-n2c(-c3ccc(Br)cc3)c[n+]3c2CCc2ccc4cccnc4c2-3)cc1 | 90 | 9 | 0 | 99* | 99
COc1ccc(-c2ccc(C#N)c(SCC(=O)NCCc3ccccc3)n2)cc1OC | 7 | -1 | i | 2 | 3
Cc1cnnn1-c1ccc(C(=O)CCl)cc1 | 98* | 0 | 0 | 98* | -5
CC1=CC(C)(C)N(S(=O)(=O)c2ccc(C)cc2)c2ccc(C)cc21 | 80 | 165* | -3 | 2 | -2
O=C(CCNS(=O)(=O)c1ccccc1)N1CCN(c2ccccc2)CC1 | . | 54* | 0 | . | ?
CCn1cc(C(=O)O)c(=O)c2cnc(N3CCN(C(=S)Nc4ccccc4)CC3)nc21 | 4 | 1 | -2 | 17 | 17
CCOC(=O)c1ccc(NC(=O)CC2C(=O)OCCN2CC)cc1 (stereo unspecified) | 5 | 219* | 0 | 8 | 38
